Source: PubChem BioAssay (NCI)
The panel holds about 83,000 compounds, 20% with a hit somewhere; the sample as a whole holds those more often.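 Percent growth is the endpoint: 0 to 100 indicates growth inhibition (40 means 60% inhibition), 0 means no net growth, and negative values indicate cell death.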 The source made the active and inactive calls. The calls were made as follows: active = growth percent below 10; inactive = the rest.

Legend:
Assay in all cases: NCI-60 one-dose screen, 48 h (100 = growth as untreated, 0 = no growth, -100 = all killed)
Conditions in all cases: 10 µM unless noted
SR leukemia = test system: SR leukemia
OVCAR-8 ovarian = test system: OVCAR-8 ovarian
OVCAR-5 ovarian = test system: OVCAR-5 ovarian
OVCAR-4 ovarian = test system: OVCAR-4 ovarian
SK-OV-3 ovarian = test system: SK-OV-3 ovarian
IGROV1 ovarian = test system: IGROV1 ovarian
HS 578T breast = test system: HS 578T breast
NCI/ADR-RES ovarian = test system: NCI/ADR-RES ovarian
T-47D breast = test system: T-47D breast
BT-549 breast = test system: BT-549 breast
MDA-MB-435 melanoma = test system: MDA-MB-435 melanoma
SW-620 colon = test system: SW-620 colon
MCF7 breast = test system: MCF7 breast
HCT-116 colon = test system: HCT-116 colon
HCC-2998 colon = test system: HCC-2998 colon
KM12 colon = test system: KM12 colon
OVCAR-3 ovarian = test system: OVCAR-3 ovarian
RPMI-8226 leukemia = test system: RPMI-8226 leukemia

Measured: growth

C/C(=N\NC(=O)/C=C/CC(=O)O)c1nnn(-c2ccc([N+](=O)[O-])cc2)c1C
inactive: SR leukemia 95.4% | OVCAR-8 ovarian 101% | OVCAR-5 ovarian 108% | OVCAR-4 ovarian 106% | SK-OV-3 ovarian 106% | IGROV1 ovarian 103% | HS 578T breast 116% | NCI/ADR-RES ovarian 102% | T-47D breast 98.9% | BT-549 breast 103% | MDA-MB-435 melanoma 103% | SW-620 colon 100% | MCF7 breast 97.8% | HCT-116 colon 97.9% | HCC-2998 colon 105% | KM12 colon 97.2%

CN1CC[C@@H]2[C@@]3(C)CC[C@H](O)C(C)(C)[C@@H]3CC[C@@]2(C)[C@]2(C)CC[C@@]3(CO)CCC(C)(C)C[C@@H]3C12 (stereo partly drawn)
inactive: SR leukemia 30.2% | OVCAR-8 ovarian 97.2% | OVCAR-5 ovarian 91.7% | OVCAR-4 ovarian 96.7% | SK-OV-3 ovarian 108% | IGROV1 ovarian 94.8% | HS 578T breast 79.2% | NCI/ADR-RES ovarian 96.8% | T-47D breast 79.8% | BT-549 breast 96.7% | MDA-MB-435 melanoma 95.7% | SW-620 colon 90.2% | MCF7 breast 77% | HCT-116 colon 77.9% | HCC-2998 colon 27.5% | KM12 colon 96.2%

C=C(C=O)[C@@H]1CC[C@]2(C(=O)O)CC[C@]3(C)C(CC[C@@H]4[C@@](C)(CCC#N)[C@H](C(=C)C=O)CC[C@]43C)[C@@H]12 (stereo partly drawn)
active: SR leukemia 0.41% | OVCAR-8 ovarian -9.95% | NCI/ADR-RES ovarian 5.79% | MDA-MB-435 melanoma -9.89% | HCT-116 colon -82.8%
inactive: OVCAR-5 ovarian 127% | OVCAR-4 ovarian 18.7% | SK-OV-3 ovarian 126% | IGROV1 ovarian 14.6% | HS 578T breast 47.1% | T-47D breast 28.1% | BT-549 breast 28.9% | SW-620 colon 10.9% | MCF7 breast 14.3% | HCC-2998 colon 108% | KM12 colon 92%

O=C(CCCCCCNC(=O)C(O)(O)C(F)(F)F)Nc1ccc(Br)cc1
inactive: OVCAR-4 ovarian 28.5% | IGROV1 ovarian 15.7% | HS 578T breast 15.7% | NCI/ADR-RES ovarian 16.9% | BT-549 breast 19.5% | MCF7 breast 13.7% | KM12 colon 14.1%
active: SR leukemia 8.58% | OVCAR-8 ovarian 7.83% | OVCAR-5 ovarian 5.89% | SK-OV-3 ovarian -13.4% | OVCAR-3 ovarian -12.8% | T-47D breast 8.06% | MDA-MB-435 melanoma 6.63% | SW-620 colon 3.78% | HCT-116 colon -6.77% | HCC-2998 colon 1.89%

COc1ccc(Cn2cc(C#N)c(N)c2C(C)=O)cc1
inactive: SR leukemia 122% | OVCAR-8 ovarian 111% | OVCAR-5 ovarian 106% | OVCAR-4 ovarian 92.9% | SK-OV-3 ovarian 105% | IGROV1 ovarian 106% | OVCAR-3 ovarian 108% | HS 578T breast 102% | NCI/ADR-RES ovarian 104% | T-47D breast 96.8% | BT-549 breast 114% | MDA-MB-435 melanoma 104% | SW-620 colon 111% | MCF7 breast 90.4% | HCT-116 colon 108% | HCC-2998 colon 107% | KM12 colon 98.7%

N#Cc1c(-c2cccs2)cc(-c2cnccn2)nc1SCC(=O)N/N=C/c1ccncc1
inactive: RPMI-8226 leukemia 103% | OVCAR-8 ovarian 103% | OVCAR-5 ovarian 114% | OVCAR-4 ovarian 111% | SK-OV-3 ovarian 109% | IGROV1 ovarian 104% | OVCAR-3 ovarian 117% | HS 578T breast 109% | NCI/ADR-RES ovarian 108% | T-47D breast 101% | BT-549 breast 113% | MDA-MB-435 melanoma 104% | SW-620 colon 112% | MCF7 breast 92.5% | HCT-116 colon 101% | HCC-2998 colon 109% | KM12 colon 100%

O=C(Nc1ccc(N2CCOCC2)cc1)Nc1ccc2c(ccn2C(=O)c2cccc(F)c2)c1
inactive: RPMI-8226 leukemia 58.5% | OVCAR-8 ovarian 58.3% | OVCAR-5 ovarian 99.3% | OVCAR-4 ovarian 82.6% | SK-OV-3 ovarian 111% | IGROV1 ovarian 81% | OVCAR-3 ovarian 82.7% | HS 578T breast 21.7% | NCI/ADR-RES ovarian 74.2% | T-47D breast 68.9% | BT-549 breast 71.7% | MDA-MB-435 melanoma 68.3% | SW-620 colon 74.5% | MCF7 breast 53.2% | HCT-116 colon 24.2% | HCC-2998 colon 62.4% | KM12 colon 74.1%

O=C1Nc2ccccc2/C1=C/c1ccc(OCC(=O)c2ccccc2)cc1
inactive: RPMI-8226 leukemia 95% | OVCAR-8 ovarian 94.8% | OVCAR-5 ovarian 102% | OVCAR-4 ovarian 96.5% | SK-OV-3 ovarian 102% | IGROV1 ovarian 102% | HS 578T breast 93.9% | NCI/ADR-RES ovarian 98.2% | T-47D breast 97.6% | BT-549 breast 118% | MDA-MB-435 melanoma 102% | SW-620 colon 102% | HCT-116 colon 94.4% | HCC-2998 colon 105% | KM12 colon 99.9%

CC(C)NC(=O)c1cc(-c2ccc(NC(=O)Nc3ccc(F)cc3)cc2)nc2cccnc12
inactive: RPMI-8226 leukemia 109% | OVCAR-8 ovarian 105% | OVCAR-5 ovarian 109% | OVCAR-4 ovarian 104% | SK-OV-3 ovarian 112% | IGROV1 ovarian 110% | OVCAR-3 ovarian 115% | HS 578T breast 109% | NCI/ADR-RES ovarian 104% | T-47D breast 97.8% | BT-549 breast 104% | MDA-MB-435 melanoma 98.7% | MCF7 breast 79.9% | HCT-116 colon 95.5% | HCC-2998 colon 108% | KM12 colon 95.7%

N#Cc1c(-c2cccs2)cc(-c2cnccn2)nc1SCC(=O)N/N=C/c1ccccc1
active: OVCAR-4 ovarian 3.09% | SW-620 colon 8.83% | HCT-116 colon -23.6%
inactive: OVCAR-8 ovarian 43.4% | OVCAR-5 ovarian 87.2% | SK-OV-3 ovarian 106% | IGROV1 ovarian 61.9% | OVCAR-3 ovarian 27.7% | HS 578T breast 40.7% | NCI/ADR-RES ovarian 37% | T-47D breast 25.6% | BT-549 breast 14.8% | MDA-MB-435 melanoma 23.6% | MCF7 breast 19.4% | HCC-2998 colon 71%

COc1cc2cc(Oc3ccc(NC(=O)Nc4ccc(F)c(C(F)(F)F)c4)cc3)c(C)nc2cc1OCCN(C)C
active: MCF7 breast -89.6%
inactive: RPMI-8226 leukemia 80.2% | OVCAR-8 ovarian 102% | OVCAR-5 ovarian 137% | OVCAR-4 ovarian 112% | SK-OV-3 ovarian 116% | HS 578T breast 108% | T-47D breast 91.4% | BT-549 breast 99% | MDA-MB-435 melanoma 98.2% | SW-620 colon 53.7% | HCT-116 colon 107% | HCC-2998 colon 104% | KM12 colon 102%

COc1cc(OC)cc(-c2cc(-c3c[nH]c4ccccc34)nc(-c3c[nH]c4ccccc34)c2C#N)c1
inactive: RPMI-8226 leukemia 99% | OVCAR-8 ovarian 102% | OVCAR-5 ovarian 109% | OVCAR-4 ovarian 102% | SK-OV-3 ovarian 99.9% | IGROV1 ovarian 93.7% | HS 578T breast 102% | NCI/ADR-RES ovarian 97.1% | T-47D breast 98.3% | BT-549 breast 104% | MDA-MB-435 melanoma 99.4% | SW-620 colon 103% | MCF7 breast 90.7% | HCT-116 colon 101% | HCC-2998 colon 113% | KM12 colon 98.7%

CSc1ccc(/C(=N/N=C(N)N)c2ccc(Cl)cc2)cc1
inactive: OVCAR-5 ovarian 11.4% | OVCAR-4 ovarian 57% | SK-OV-3 ovarian 24.7% | T-47D breast 50.5%
active: RPMI-8226 leukemia 6.98% | OVCAR-8 ovarian -18.4% | IGROV1 ovarian 4.76% | HS 578T breast 4% | NCI/ADR-RES ovarian -3.46% | BT-549 breast -37.3% | MDA-MB-435 melanoma -30.1% | SW-620 colon 2.54% | MCF7 breast 0.167% | HCT-116 colon -27.7% | HCC-2998 colon -68.2% | KM12 colon 5.79%

NC(N)=NS(=O)(=O)c1ccc(N=Nc2c(N)nn(-c3ccc([N+](=O)[O-])cc3[N+](=O)[O-])c2N)cc1
inactive: RPMI-8226 leukemia 99.1% | OVCAR-8 ovarian 100% | OVCAR-5 ovarian 106% | OVCAR-4 ovarian 104% | SK-OV-3 ovarian 91.4% | IGROV1 ovarian 103% | HS 578T breast 97.9% | NCI/ADR-RES ovarian 99.3% | T-47D breast 104% | BT-549 breast 123% | MDA-MB-435 melanoma 103% | MCF7 breast 96.2% | HCT-116 colon 101% | HCC-2998 colon 113% | KM12 colon 101%

CC1(C)CC[C@]23CC[C@]4(C)[C@H](CC[C@@H]5[C@@]6(C)CC[C@H](N)C(C)(C)[C@@H]6CC[C@]54C)[C@H]2[C@H]1OC3
active: RPMI-8226 leukemia -24.1% | NCI/ADR-RES ovarian 2.93% | SW-620 colon -44.3% | MCF7 breast -8.5% | HCT-116 colon -82.7% | HCC-2998 colon -15.9%
inactive: OVCAR-8 ovarian 85.6% | OVCAR-5 ovarian 112% | OVCAR-4 ovarian 96.7% | SK-OV-3 ovarian 101% | IGROV1 ovarian 69.9% | OVCAR-3 ovarian 70.2% | HS 578T breast 94.4% | T-47D breast 88.1% | BT-549 breast 88.9% | MDA-MB-435 melanoma 90.6% | KM12 colon 18%

O=S(=O)(Oc1ccc(-c2cn3ccoc3n2)cc1)c1cccc(C(F)(F)F)c1
inactive: RPMI-8226 leukemia 94.4% | OVCAR-8 ovarian 101% | OVCAR-5 ovarian 103% | OVCAR-4 ovarian 102% | SK-OV-3 ovarian 117% | IGROV1 ovarian 106% | HS 578T breast 98.6% | NCI/ADR-RES ovarian 106% | T-47D breast 85.5% | BT-549 breast 98.8% | MDA-MB-435 melanoma 101% | SW-620 colon 103% | HCT-116 colon 102% | HCC-2998 colon 99.8% | KM12 colon 95.7%

Cc1ccc2c(n1)C(=O)C(Cl)=C(Nc1ccc(C(=O)OC(C)(C)C)cc1)C2=O
active: RPMI-8226 leukemia -0.459% [9.25 µM] | OVCAR-3 ovarian 1.44% [9.25 µM] | T-47D breast -8.23% [9.25 µM] | SW-620 colon -42% [9.25 µM] | HCT-116 colon -70.5% [9.25 µM]
inactive: OVCAR-8 ovarian 80.3% [9.25 µM] | OVCAR-5 ovarian 127% [9.25 µM] | OVCAR-4 ovarian 42.7% [9.25 µM] | SK-OV-3 ovarian 101% [9.25 µM] | IGROV1 ovarian 84.8% [9.25 µM] | HS 578T breast 101% [9.25 µM] | NCI/ADR-RES ovarian 84.9% [9.25 µM] | BT-549 breast 84% [9.25 µM] | MDA-MB-435 melanoma 87.6% [9.25 µM] | MCF7 breast 11.3% [9.25 µM] | HCC-2998 colon 103% [9.25 µM] | KM12 colon 105% [9.25 µM]

C(=N\Nc1nc(N/N=C/c2ccc3c(c2)OCO3)nc(N2CCCCC2)n1)/c1ccc2c(c1)OCO2
inactive: RPMI-8226 leukemia 56.2% | OVCAR-8 ovarian 90.1% | OVCAR-5 ovarian 118% | OVCAR-4 ovarian 110% | SK-OV-3 ovarian 140% | IGROV1 ovarian 76.9% | OVCAR-3 ovarian 105% | HS 578T breast 104% | NCI/ADR-RES ovarian 85.5% | T-47D breast 87.2% | BT-549 breast 122% | MDA-MB-435 melanoma 98.5% | SW-620 colon 82.4% | HCT-116 colon 47.9% | HCC-2998 colon 83.8% | KM12 colon 86.2%
